Screen size: about 420,000 compounds; about 64,000 (15%) were called active. Inconclusive results (about 27%) are left out. The call rests on the fitted dose curve; in most records, active means well fitted inhibition curve with a large enough effect; inconclusive means small, poorly fitted or top-dose-only effect; inactive means flat fitted curve, though single readings scatter. Only a sample is shown. Where a call stands in place of a potency, no number is given.
Assay: qHTS for Inhibitors of human tyrosyl-DNA phosphodiesterase 1 (TDP1): qHTS in cells in absence of CPT; further: nearly all actives have a fitted effect of over 55% in size
Conditions: DT40 Tdp1-/- hTDP1 cells, no CPT, ATP luminescence, 48 h; activity change, negative = growth inhibition: at 46.2 µM (top of the series)
Summary of the method: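 Cells were dispensed at 400 per well, compounds added by pin tool, plates incubated ≥48 hr at 37 °C, then CellTiter-Glo added for 30 min at room temperature before luminescence reading. Line: DT40 Tdp1-/- complemented with hTDP1; camptothecin omitted.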
Potency means the concentration at half of the fitted maximal effect.

SMILES | Potency
O=C(Nc1cc(=O)[nH]c2ncnn12)c1ccccc1Cl | inactive
Cc1cc(C)c2c(n1)sc1c(=O)n(-c3ccccc3)c(=O)[nH]c12 | inactive
Cc1ccc(C(=O)CSc2nnc(Cn3nnc4ccccc43)n2C)cc1 | inactive
Cc1nn(-c2ccccc2)c(C)c1/C=C/C(=O)OC(C)C(N)=O (configuration not stated) | inactive
CC(C)(C)OC(=O)C[C@H]1C/C=C\C[C@@H](CC(=O)N[C@H](CO)Cc2ccccc2)C(=O)NC[C@@H](c2ccccc2)OC1=O | 18.4 µM (active)
O=C1c2ccccc2-c2ncnc3c(N4CCOCC4)cc(N4CCOCC4)c1c23 | 10.3 µM (active)
O=C(N/N=C/c1ccco1)c1ccc(C(=O)N/N=C/c2ccco2)o1 | inactive
O=C(CN1CCOCC1)Nc1cccc([N+](=O)[O-])c1 | inactive
Cc1c(C(=O)N/N=C/c2ccccc2)[nH]c2c([N+](=O)[O-])cccc12 | 0.92 µM (active)
Cc1csc(NC(=O)CSc2nc(=O)cc(N)n2-c2ccc(F)cc2)n1 | inactive
Cc1ccc(/C=C/C(=O)OCC(=O)Nc2cccnc2Cl)cc1 | inactive
CC(=O)Nc1cccc(Nc2nc(-c3cccs3)nc3ccccc23)c1 | 8.2 µM (active)
Cc1ccc(S(=O)(=O)N2CCN(C(=O)Cc3sc(C)nc3-c3ccc(F)cc3)CC2)c(C)c1 | 18.4 µM (active)
Cn1c(CCC(=O)Nc2ccccc2F)nnc1SCC(=O)Nc1ccccc1Cl | inactive
Cc1ccc(NC(=O)N2CCC(O)(c3cccnc3)CC2)cc1 | inactive
CCCNC(=O)c1cc2c(c(-c3cccc(-c4ccc(C#N)cc4)c3)n1)[C@@H](CCO)N(C(=O)CC)C2 | 18.4 µM (active)
Cc1ccc2cccc(NC(=O)C(C)Oc3ccc(C)c(C)c3)c2n1 (configuration not stated) | inactive
CN(Cc1ccc(F)cc1)C(=O)COc1ccc2ccccc2c1 | inactive
Cc1ccc(-c2nnc3ccc(SCC(N)=O)nn23)cc1 | inactive
O=C(Nc1cccc2ccccc12)NC1CC1 | inactive
OCCC1CN(Cc2ccc3nsnc3c2)CCN1C1CCCCC1 (configuration not stated) | inactive
CCCCC/C=C/C1=CC(=O)C[C@H](c2ccc(Cl)cc2)C1 | inactive

SMILES | Potency
COc1ccc(/C=N/Nc2nc3ccccc3c(=O)[nH]2)cc1 | inactive
CCOC(=O)C1CCN(C(=O)CN2C(=O)c3cccnc3Oc3ccc(C)cc32)CC1 | inactive
Cc1cccc(C(=O)Nc2ccc(S(=O)(=O)N3CCCCC3c3cccnc3)cc2)c1 (configuration not stated) | 18.4 µM (active)
COc1cccc(-n2c(N)cc(=O)nc2SCC(=O)Nc2cc(C)on2)c1 | inactive
COc1ccc(OC)c(S(=O)(=O)N2CCCC(C(=O)N3CCC(C(N)=O)CC3)C2)c1 (configuration not stated) | inactive
O=C(NCc1cccc(Cl)c1)C1=CC=CN2CCS(=O)(=O)N=C12 | inactive
O=C(COC(=O)c1ccc[nH]c1=O)Nc1ccc2c(c1)OC(F)(F)O2 | inactive
Cc1onc(C(=O)Nc2ccc3c(c2)OCO3)c1[N+](=O)[O-] | inactive
COc1cc(-n2c(C)nc3cc(C(=O)NCc4ccco4)ccc32)cc(OC)c1OC | inactive
COc1ccccc1C(=O)NC(CCSC)C(=O)N1CCN(C/C=C/c2ccccc2)CC1 (configuration not stated) | 20.6 µM (active)
Cc1ccc2oc(=O)ccc2c1 | inactive
O=C(O)C1CCN(C(=O)c2cc(F)cc3c2OCOC3)CC1 | inactive
CCOC(=O)C1=C(COC(=O)[C@H](C)NS(=O)(=O)c2ccccc2F)NC(=O)NC1C (some centres not stated) | inactive
NS(=O)(=O)c1ccc(CCNC(=O)c2ccc(Cl)cc2[N+](=O)[O-])cc1 | inactive
Cc1ccnc(N2CCCC(C(=O)Nc3cc(F)ccc3C)C2)n1 (configuration not stated) | inactive
O=C(COC(=O)c1cccnc1Cl)NC12CC3CC(CC(C3)C1)C2 | inactive
O=C(COc1ccccc1O)NC1CCCC1 | inactive
CCC(=O)Nc1nnc(S(=O)(=O)N(CC(C)C)c2ccccc2)s1 | inactive
Cc1cccc(-c2cnc(C(O)c3cc(C)cc(C)c3)[nH]2)c1 (configuration not stated) | inactive
O=C1NC[C@H](CCCCN2C[C@H](Cc3ccc(O)cc3)N(CC3CCCCC3)C(=O)C2=O)N(CCc2ccccc2)C1=O | inactive
CNS(=O)(=O)c1ccc(NC(=O)Nc2ccc3c(c2)OCO3)cc1 | inactive
Cn1nc(-c2ccc(Cl)cc2)c2cc(C(=O)NCc3ccco3)sc21 | 20.6 µM (active)

SMILES | Potency
COc1ccc(CC(NC(C)=O)C(=O)N2CCN(C(=O)Nc3cccc(Cl)c3)CC2)cc1OC (configuration not stated) | inactive
COc1ccc(CCNC(=O)COC(=O)c2cc(=O)c3ccccc3o2)cc1 | inactive
O=C(C1CCCO1)N(c1ccc(F)cc1)C1C=CS(=O)(=O)C1 (configuration not stated) | inactive
CC1CCCCN1CCCNc1ccc(C(CC(N)=O)NC(=O)c2ccccc2)cc1[N+](=O)[O-] (configuration not stated) | inactive
COc1ccc(C2CC(=O)C=C(NCC3CCCO3)C2)cc1 (configuration not stated) | inactive
CCCCn1c(N)c(N(CCOC)C(=O)CSCC(=O)Nc2cccc(C)c2)c(=O)[nH]c1=O | inactive
COc1ccc(OC)c(NC(=O)CN2CCN(C(=O)c3ccco3)CC2)c1 | inactive
CC(=O)CSc1nnc(CSc2ncccn2)n1C1CCCCC1 | inactive
COc1cccc(OCC(=O)NNC(=O)c2cnccn2)c1 | inactive
Cc1cccc(OCC(=O)NCC(=O)N/N=C/c2ccc(N(C)C)cc2)c1 | inactive
N#Cc1cccc(OC(=O)c2ccc3c(=O)n4c(nc3c2)CCC4)c1 | inactive
COc1cc2cc(C(=O)N/N=C/c3cccc(OC)c3OC)[nH]c2cc1OC | 13 µM (active)
Cc1noc(C)c1CCC(=O)N1CCCC(CO)(Cc2ccccc2)C1 (configuration not stated) | inactive
O=C(NC1CCCCC1)c1ccc(Cn2c(SCc3ccccc3)nc3cccnc32)cc1 | inactive
CC(C)C[C@H](NC(=O)C1CC(=O)N(c2ccc3c(c2)OCCO3)C1)C(=O)NC1CCCC1 (some centres not stated) | inactive
COc1cccc(-n2cc(C(=O)O)c3ccccc3c2=O)c1 | inactive
O=C1CN(C(=O)CN2C(=O)NC3(CCCCC3)C2=O)c2ccccc2N1 | inactive
CCN(CC)S(=O)(=O)c1ccc(N2CCCC2)c(NC(=O)c2ccc([N+](=O)[O-])o2)c1 | 23.1 µM (active)
CCCN(CCc1ccccc1)C1CCc2c(O)cccc2C1 (configuration not stated) | 11.6 µM (active)
Cc1cccc(NC(=O)c2cc(S(=O)(=O)N3CCC4(CC3)OCCO4)ccc2F)c1 | inactive
COC(=O)c1sccc1NC(=S)Nc1ccc(C)cc1 | inactive
COC(=O)[C@]1(C)N[C@H](c2ccc(-c3ccc(Cl)c(Cl)c3)cc2)[C@@H]2C(=O)N(C)C(=O)[C@@H]21 | 16.4 µM (active)

SMILES | Potency
CCOC(=O)c1ccc2[nH]c(C)c(CN3CCN(C)CC3)c(=O)c2c1 | inactive
Cc1ccc(C)c(N2CCN(S(=O)(=O)c3c(C)[nH]c(C)c3C(=O)N3CCCC3)CC2)c1 | 23.1 µM (active)
Cc1ccc(CNC(=O)Cn2cnc3c(NCc4ccccc4)ncnc32)o1 | 8.2 µM (active)
Cc1cc([N+](=O)[O-])ccc1NS(=O)(=O)c1ccccc1 | 23.1 µM (active)
CCc1ccc(CNC(=O)C2CCCN(c3nc4ccccc4o3)C2)cc1 (configuration not stated) | inactive
COc1ccc(NC(=O)C(CC(C)C)NC(=O)C2CCC(C)CC2)cc1 (configuration not stated) | inactive
O=S(=O)(c1ccccc1)N1CCc2ccccc21 | inactive
COc1ccccc1C1=Nc2cccc3cccc(c23)N1 | 5.17 µM (active)
O=C(Nc1cccc([N+](=O)[O-])c1)Nc1ccc(Cl)cn1 | inactive
O=S(=O)(c1ccc(Cl)cc1)c1nc(-c2ccccc2F)oc1NCCN1CCOCC1 | inactive
Cn1c(=O)c2c(nc(SCCNS(=O)(=O)c3ccccc3)n2C)n(C)c1=O | inactive
COc1ccc2c(c1)Cc1sc(NC(=O)c3ccccc3Br)nc1-2 | 18.4 µM (active)
CCOC(=O)C1C(c2ccc(Cl)cc2)NC(=S)NC1(O)C(F)(F)F (configuration not stated) | inactive
COC(=O)c1c(NC(=O)C(=O)N2CCCCC2)sc2c1CC(C)(C)OC2 | inactive
CC1CCCN(S(=O)(=O)c2ccc3[nH]c(=O)cc(C(=O)NCCc4ccc(Cl)cc4)c3c2)C1 (configuration not stated) | inactive
CC(=O)c1ccc[n+](C(C)CCC(C)[n+]2cccc(C(C)=O)c2)c1 (configuration not stated) | inactive
O=C(OCC(=O)N1CCN(c2ccccc2)CC1)c1ccc([N+](=O)[O-])s1 | 4.61 µM (active)
NC(=O)C1CCN(C(=O)COc2ccc3c4c(c(=O)oc3c2)CCC4)CC1 | inactive
Cc1cc(NC(=O)CSc2nc(C(C)C)nc3sc4c(c23)CCC(C)C4)no1 (configuration not stated) | 23.1 µM (active)
CCS(=O)(=O)NCCc1ccc(OC)c(OC)c1 | inactive
CCOC(=O)c1cc2cc(C)ccc2[nH]1 | inactive
COc1cc2ccccc2cc1C(=O)Nc1ccncc1 | inactive

SMILES | Potency
Cc1oc2c(F)c(F)c(F)c(F)c2c1S(=O)(=O)Nc1cccc(C(F)(F)F)c1 | 20.6 µM (active)
Cc1c(OC(C)C(=O)N[C@@H](Cc2ccccc2)C(=O)O)ccc2c3c(c(=O)oc12)CCCC3 (some centres not stated) | inactive
CCC(=O)NC(NCC1CCCO1)C(Cl)(Cl)Cl (configuration not stated) | inactive
CCOC(=O)N1CCN(Cc2oc(CO)cc(=O)c2O)CC1 | inactive
CC(C)CCN1CCC(C)(NC(=O)c2ccccc2)C1=O (configuration not stated) | inactive
O=C(CN1CCOCC1)N/N=C/c1ccc(-c2ccc(Br)cc2)o1 | inactive
CCCCCC(=O)N1C[C@H](O)[C@@H](n2cc(COC(=O)c3ccccc3)nn2)C[C@@H]1c1ccc(C)cc1 | 0.82 µM (active)
OC(C#CCN1CCOCC1)(c1ccccc1)C1CCCCC1 (configuration not stated) | inactive
O=C(c1cccc(-n2cccc2)c1)N1CCN(S(=O)(=O)c2ccc(F)cc2)CC1 | inactive
CNC[C@@H]1Oc2c(NS(C)(=O)=O)cccc2C(=O)N([C@@H](C)CO)C[C@H]1C | inactive
CCOC(=O)c1ccccc1NC(=O)CSc1nc2c(sc(=S)n2CC)c(=O)[nH]1 | inactive
COc1ccc(C2CC(=O)c3c(O)cc(OC4OC(COC5OC(C)C(O)C(O)C5O)C(O)C(O)C4O)cc3O2)cc1O (configuration not stated) | inactive
CCOc1ccc(-n2c(C)nc3c(cnn3-c3ccc(C)cc3)c2=O)cc1 | 5.8 µM (active)
COC(=O)Cc1c(C)c2ccc(OCC(=O)NCc3ccc4c(c3)OCO4)cc2oc1=O | inactive
CC(C)C[C@H](NC(=O)C1CCC(CNC(=O)[C@@H]2CCCN2C(=O)OC(C)(C)C)CC1)C(=O)O (some centres not stated) | inactive
Cc1cc(C)n(-c2ccc(Cl)c(C(=O)O)n2)n1 | inactive
Cc1cc(=O)oc2c3c(cc(OCC(=O)N[C@H](C(=O)O)c4ccccc4)c12)OC(C)(C)CC3 | inactive
O=C(/C=C/[C@H]1O[C@@H](n2ccc(=O)[nH]c2=O)[C@H](O)[C@@H]1O)NCc1ccccn1 | inactive
COc1ccc(CNC(=O)C2=Cc3cccc(OC)c3OC2)cc1OC | inactive

Source: PubChem BioAssay AID686978 (National Center for Advancing Translational Sciences (NCATS), 2013)
